Screening results (PubChem BioAssay)
CCHF vOTU inh-1 – CCHFV vOTU protease inhibitors, primary screen, biochemical, Pep-AMC substrate, fluorescence. inhibition, % at 11.5 µM. AID 651958, 2012. Crimean-Congo hemorrhagic fever virus L polyprotein viral ovarian tumor (vOTU) protease …. 370,000 compounds, 0.55% hits; note: 0% = vehicle wells with enzyme and 100% = no enzyme wells
Sa RN4220 lethal – growth inhibition of S. aureus RN4220, primary screen, OD600; 16 h; inhibition, % (concentration not given with the values); 330,000 compounds, 0.33% hits; in the data active = inhibition above about 85%;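 note: plate controls were untreated cells for no effect and reference antibiotic for full effect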
Mtb hypoxia inh – PubChem AID 1159583; M. tuberculosis hypoxia-regulated fluorescent reporter, fluorescence; 300,000 compounds, 0.1% hits; fluorescence inhibition, % (test concentration not listed); in the data active = fluorescence inhibition mostly above about 23%, no sharp cut-off; inactive = mostly below about 17%
ugtP null kill – growth inhibition of ugtP-null S. aureus, primary screen, RN4220 ugtP deletion, OD600; growth inhibition, % (concentration not given with the values); 330,000 compounds, 0.54% hits; 16 h; in the data active = growth inhibition above about 68%;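 note: plate controls were untreated wells for no effect and antibiotic for full effect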
SSB-PriA inh – inhibitors of Klebsiella pneumoniae PriA binding to SSB C-terminal tail, primary screen, biochemical, AlphaScreen; PriA–SSB C-terminal tail interaction (Klebsiella pneumoniae); AlphaScreen SSBct-PriA binding, biotinylated peptide; inhibition, % at 33 µM; 430,000 compounds, 0.6% hits; AID 1272365, 2023; in the data active = inhibition mostly above about 37%, no sharp cut-off; inactive = mostly below about 20%;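 note: plate controls were negative control peptide for no effect and reference peptide for full effect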
CCHF vOTU inh-2 – CCHFV vOTU protease inhibitors, confirmation, biochemical, Pep-AMC substrate, fluorescence; Recombinant CCHFV vOTU; inhibition, % at 11.5 µM; AID 686976, 2013; shares compounds with CCHF vOTU inh-1; 1,900 compounds, 17% hits
Numbers without * were called inactive; / = no result shown; ! = not active in a repeat. Shown are actives, neighbours in structure and some others; about 1.4% of the full set was active somewhere. Cut-off read from the data, not from the text of the source, unless noted: active = inhibition above about 30%; inactive = the rest.

SMILES | CCHF vOTU inh-1 | Sa RN4220 lethal | Mtb hypoxia inh | ugtP null kill | SSB-PriA inh | CCHF vOTU inh-2
CCCCCn1c(NS(=O)(=O)c2ccc3ccccc3c2)c(S(=O)(=O)c2ccc(C)cc2)c2nc3ccccc3nc21 | / | / | / | / | 62* | /
Nc1c2ccccc2nc2ccccc12 | -103 | 1 | -1 | 3 | 8 | /
O=C(Cc1cccs1)Nc1c2c(nn1-c1ccc(Oc3ccccc3)cc1)CSC2 | / | / | / | / | -1 | /
Cc1ccc(S(=O)(=O)N2[C@@H](c3ccc(Br)cc3)C(C(=O)O)=CC[C@H]2c2ccc(Cl)c(Cl)c2)cc1 | 32* | 67 | 0 | 67 | -11 | 9
Cc1nnc(N/N=C/c2ccc([N+](=O)[O-])cc2)n1N | 122* | / | / | / | / | -6
CC(=NNC(=S)NC(C)C)c1ccc(-n2ccnc2)cc1 | / | 0 | / | 0 | 1 | /
CCOc1ccc(-c2ccc(C)c(NC(=O)C3CC3)c2)nn1 | / | / | / | / | 2 | /
O=C1NC[C@@H](CCCCN2C[C@H](Cc3ccc(O)cc3)N(CCC3CCCCC3)C(=O)C2=O)N(CC2CCCCC2)C1=O | 35* | / | / | / | / | -13
C=CCNC1=C(Cl)C(=O)c2ccccc2C1=O | 68* | 95* | -5 | 90* | 24 | 59*
Cc1cc(C)c(C)c(S(=O)(=O)NCc2ccccn2)c1C | / | / | / | / | 2 | /
CC(C)[n+]1ccn(C2=C([O-])c3ccccc3C(=O)C2=NS(=O)(=O)c2ccccc2)c1 | / | / | / | / | 6 | /
Cc1ccc(S(=O)(=O)Nc2ccc(O)c3ccccc23)c(C)c1 | 66* | 12 | 15 | -4 | 17 | -19
COc1cccc2cc(C(=O)NCC3CCN(c4ncccc4C#N)CC3)oc12 | / | / | / | / | 8 | /
COc1ccccc1CCn1cnc(-c2ccccc2F)c1CC(C)C | 45* | / | / | / | / | 2
CC(C)n1cnc(S(=O)(=O)N2CCSC2c2ccc(Cl)c(Cl)c2)c1 (centres undefined) | / | / | / | / | 1 | /
c1ccc(Nc2ccc(Nc3ccccc3)cc2)cc1 | 1 | 0 | 21 | -7 | 28 | /
O=C1C2=C(c3ccccc31)[N+](=O)C1CCCCC1N2[O-] (centres undefined) | 57* | 2 | / | 7 | -7 | 29
O=c1nc(SCc2cccc(C(F)(F)F)c2)c2c(n1Cc1ccccn1)CCC2 | / | / | / | / | -17 | /
CCN1CCN(C2=C(NS(=O)(=O)c3ccc(NC(C)=O)cc3)C(=O)c3ccccc3C2=O)CC1 | 58* | 11 | 20 | 7 | -11 | 22
O=C(c1ccc2nc[nH]c2c1)N1CCC(n2c(=O)[nH]c3ccc(F)cc3c2=O)CC1 | / | / | / | / | -9 | /
O=C(NCC1CCCO1)c1sc(=S)n2c1[nH]c(=O)c1ccc(C(=O)N3CCCCC3)cc12 (centres undefined) | 18 | 8 | 35* | 2 | 4 | /
C/C=C/COC(=O)c1[nH]c2c(c1C)C(=O)CC(c1ccco1)C2 (centres undefined) | 30* | 4 | / | 0 | 5 | -17
CCCCCCCCCCCCCCCC[N+](C)(C)Cc1ccc(F)cc1 | 56* | / | / | / | -9 | 57*
O=[N+]([O-])c1ccc(F)c2ncccc12 | / | / | / | / | 27 | /
Cc1cc(C)nc(OC(=O)c2ccc(Cl)cc2Cl)n1 | 30* | 2 | 6 | 0 | / | -22
SMILES | CCHF vOTU inh-1 | Sa RN4220 lethal | Mtb hypoxia inh | ugtP null kill | SSB-PriA inh | CCHF vOTU inh-2
FC(F)(F)c1nc2ccccc2nc1NN=Cc1ccccc1 | / | 2 | / | -2 | 60* | /
CCc1c(C(=O)N/N=C/c2ccsc2)csc1C | 30* | / | / | / | / | -16
O=c1[nH]c2cc3ccccc3cc2nc1-c1nnnn1C1CCCC1 | 30* | / | / | / | / | 11
O=C(Oc1ccc2[nH]cc(CCN3C(=O)c4ccccc4C3=O)c2c1)c1ccco1 | 36* | 13 | 11 | 4 | 15 | -24
NC(=O)c1ccc(NC(=O)CCCn2nc(-c3ccncc3)ccc2=O)cc1 | / | / | / | / | -5 | /
CC(C)N1CC2(CC(c3ccccc3C(F)(F)F)=NO2)CN1C(=O)c1ccc(C(C)(C)C)cc1 (centres undefined) | 17 | / | / | / | / | /
O=S(=O)(NCC(c1ccco1)N1CCc2ccccc21)c1ccccc1 (centres undefined) | -5 | 4 | 7 | 7 | 25*! | /
COc1c2c(cc3oc(COC4OC(CO)C(O)C(O)C4O)cc(=O)c13)OC(C(C)(C)O)C2 (centres undefined) | / | 4 | 16 | 1 | / | /
CCCCn1c(N)c(N(CC(C)C)C(=O)c2cccs2)c(=O)[nH]c1=O | 39* | 1 | -1 | 9 | -6 | -13
O=C(CCCC(=O)N/N=C\c1ccccn1)N/N=C\c1ccccn1 | -9 | / | / | / | / | /
COc1ccc(N2CCN(c3ncnc4scc(-c5ccc(C)cc5)c34)CC2)cc1 | 4 | 4 | -9 | 5 | 19 | /
Cc1ccc(CS(=O)Cc2ccc(C(=O)N3CCN(c4ccccc4)CC3)o2)cc1 (centres undefined) | 12 | -3 | -7 | 33 | -2 | /
Cc1c(Cl)cccc1NC(=O)CSc1ncc(-c2ccccc2)[nH]1 | / | / | / | / | 22 | /
O=C(/C=C\Nc1ccccc1Br)c1ccc2c(c1)OCO2 | 32* | -4 | 2 | 7 | 0 | -6
COc1cc2[nH]c(=O)n(Cc3ccc(C(=O)NCc4cccs4)cc3)c(=O)c2cc1OC | / | / | / | / | 2 | /
Cc1ccc(C(O)c2ncc(-c3ccc(F)cc3)[nH]2)c(C)c1 (centres undefined) | 31* | / | / | / | / | -22
COc1cc([N+](=O)[O-])ccc1NC(=O)c1cccc(Br)c1 | / | / | / | / | -1 | /
CCSc1ncc(/C=N/Nc2ccc([N+](=O)[O-])cc2)n1C | 3 | / | / | / | / | /
CCOC(=O)c1c(NC(=O)c2cc3c(=O)n4ccccc4nc3s2)sc2c1CCCC2 | / | / | / | / | -23 | /
O=C(NC(=S)N1CCCc2ccccc21)c1ccc(Cl)cc1 | 5 | 0 | 13 | -10 | 19 | /
Cc1onc(-c2ccccc2)c1C(=O)Nc1nnc(C(C)C)s1 | -5 | 10 | 14 | 2 | -8 | /
Cc1cn2nnc(C(=O)N[C@@H](C)CCc3ccco3)c2c(=O)[nH]1 | / | / | / | / | 6 | /
Oc1ccc(-c2nnc(-c3ccccc3)c(-c3ccccc3)n2)cc1 | / | 5 | 13 | -1 | / | /
Cc1noc(Cc2ccccc2NC(=O)C2(c3ccc(Cl)cc3)CCCC2)n1 | / | / | / | / | -11 | /
O=C(Cn1cnc2c(OCc3ccccc3)ncnc21)NCCCN1CCCC1=O | 30* | 3 | -6 | 5 | -2 | 3
Cc1cccnc1Nc1nc(-c2ccccn2)cs1 | 8 | 98* | / | 99* | 68* | /
CN(C)CCNN | / | / | / | / | 27 | /
Cc1nnc(N/N=C\c2ccc(-c3cccc(C(=O)O)c3)o2)n1N | 73* | / | / | / | / | -25
Cc1cccc(C(O)c2ncc(-c3cccc(C(F)(F)F)c3)[nH]2)c1C (centres undefined) | 44* | / | / | / | / | -10
